# KCNQ2 pot – enhances the rat KCNQ2 potassium channel; B-score at 10 µM; O88943; 310,000 compounds, 0.54% hits; AID 2239; CHO-K1 KCNQ2, FluxOR thallium flux fluorescence; hits give high values;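 active means fluorescence ratio B-score at least 3 SD of library B-scores, with initial fluorescence B-score within 3 of them, cut at about 5.3 in these data; same plate scores as AID 2156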;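 further: B-score of peak minus minimum over baseline fluorescence ratio after K+ and Tl+ stimulus; positive B-score means potentiation of KCNQ2 with more thallium influx and brighter signal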
# KCNQ2 block – KCNQ2 (rat) channel inhibition. CHO-K1 KCNQ2, FluxOR thallium flux, 20 min; hits give low values. B-score at 10 µM. 310,000 compounds, 1.1% hits;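 active means fluorescence ratio B-score at most minus 3 library SDs, with starting brightness B-score within 2 library SDs, cut at about -5.5 in these data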
# KCNQ2 inh conf – confirmation of rat KCNQ2 potassium channel inhibitors; shares compounds with KCNQ2 block; KCNQ2-expressing cells, thallium flux, inhibition; hits give low values; activity change, negative = inhibition, % at 10 µM; 1,000 compounds, 57% hits; AID 493025;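 further: 0% = vehicle wells and values are ratio percent relative to vehicle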
# KCNQ1 spec – selectivity of KCNQ2 inhibitors against human KCNQ1; shares compounds with KCNQ2 block; KCNQ1-expressing cells, FluxOR thallium flux fluorescence; hits give low values; 1,000 compounds, 15% hits; activity change, negative = inhibition, % at 10 µM;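 active means activity change at least 3 SD of negative controls below their mean in both duplicate wells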;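 further: CHO cells stably transfected with KCNQ1 and depolarized by potassium stimulus; peak minus minimum fluorescence over baseline after thallium addition; 0% = vehicle negative control and -100% = blank without thallium stimulus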
# CHO Tl ctr – activity in parental CHO cells lacking KCNQ2; thallium flux counter-screen; hits give low values; activity change, % at 10 µM; 1,000 compounds, 14% hits; shares compounds with KCNQ2 block;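 further: 0% = vehicle negative controls with stimulus buffer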
# KCNQ2 patch conf – confirmation of rat KCNQ2 potassium channel inhibitors; 550 compounds, 49% hits; calls only at 10 µM; KCNQ2-expressing cells, automated patch clamp current; shares compounds with KCNQ2 block
# Kir21 confirm – confirmation of mouse Kir2.1 potassium channel inhibitors; Tl flux remaining, % of negative control (hits give low values), % at 10 µM; Kir2.1-expressing cells, FluxOR thallium flux fluorescence; hits give low values; 2,300 compounds, 41% hits; AID 2032; shares compounds with KCNQ2 pot;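 active means Primary-screen hit whose thallium flux fell at least 3 control SD below untreated wells in both duplicates, with normal baseline fluorescence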;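 further: 0% = blank wells without stimulus and 100% = stimulated no-compound controls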
# HEK293 ctr – alters thallium flux in parental HEK293 cells, Kir2.1 counter-screen | shares compounds with KCNQ2 pot | FluxOR thallium flux fluorescence; 0% = unstimulated blank wells | FluxOR signal as % of negative control (100 = no effect), % at 10 µM | 2,300 compounds, 19% hits | AID 2105;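 active means dye signal at least 3 control SD above or below untreated wells in both duplicates, raw fluorescence within 3, either direction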;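 further: percent is based on the flux ratio of peak minus minimum fluorescence over baseline F0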
# An asterisk follows results filed as active; i = inactive; . = not tested or not shown; + = active, no number. A selection: hits, their analogues and other compounds. The true share with any hit is near 1.6%. Unless noted, how the calls were made is not given here.
SMILES,KCNQ2 pot,KCNQ2 block,others
Cc1ccc(C(=O)N[C@@H](C)CN2C3=NC[C@@H](Cc4ccccc4)N3C[C@H]2Cc2ccc(O)cc2)cc1Br,.,i,Kir21 confirm=49.0%*;HEK293 ctr=i
FC(F)(F)c1cccc(C2NCc3ccccc3-n3cccc32)c1 (centres undefined),.,i,
Fc1ccc(CCNCc2ccccc2Cl)cc1,0.28,i,
C[n+]1c(-c2ccccc2)cc(-c2ccc(Cl)cc2)cc1-c1ccccc1,1.02,i,
CN1C(=O)N(C)C(=O)C2(Cc3ccccc3N3CCOCC32)C1=O (centres undefined),1.01,i,
CCCc1c(C)nc(SCC(=O)C(C)(C)C)nc1OC(=O)N(C)C,.,i,
Cc1ccc(-c2cc(-c3ccc(C)cc3)[n+](-c3ccc(C(=O)O)cc3)c(-c3ccc(C)cc3)c2)cc1,0.83,i,
COc1cccc(C(=O)C2CN(C)CC2c2ccc(Cl)cc2)c1 (centres undefined),.,i,Kir21 confirm=37.5%*;HEK293 ctr=i
CCn1c(=O)cc(OCC(=O)N2CCN(Cc3ccc4c(c3)OCO4)CC2)c2ccccc21,0.26,i,
N=C1SCC(=O)N1Cc1ccccc1,1.26,i,
Oc1ccccc1-[n+]1c(-c2ccccc2)cc(-c2ccccc2)cc1-c1ccccc1,-7.58,-7.58*,KCNQ2 inh conf=-16.5%*;KCNQ1 spec=i;CHO Tl ctr=i;KCNQ2 patch conf=i;Kir21 confirm=44.5%*;HEK293 ctr=i
CC(C)CNC(=O)c1c(N)n(Cc2ccc3c(c2)OCO3)c2nc3ccccc3nc12,0.01,i,
COc1cc(/C=C/[N+](=O)[O-])ccc1OC(=O)c1cccnc1,.,i,
CN1CC(C(=O)c2ccccc2)C(c2ccccc2)C1 (centres undefined),1.25,i,
COc1ccc(NC(c2ccccc2)P(=O)(Oc2ccccc2)Oc2ccccc2)cc1 (centres undefined),-6.98,-6.98*,KCNQ2 inh conf=-31.0%*;KCNQ1 spec=i;CHO Tl ctr=i;KCNQ2 patch conf=+
Oc1ccc(C2NCc3ccccc3-n3cccc32)cc1Cl (centres undefined),0.53,i,Kir21 confirm=59.0%*;HEK293 ctr=i
COc1cc(CC(C)N)c(OC)cc1I (centres undefined),0.68,i,
CN1C(=O)C(C2c3ccccc3C(=O)N2Cc2ccccc2)C(=O)N(C)C1=O (centres undefined),0.04,i,
Cc1ccc(-c2cc(-c3ccccc3)cc(-c3ccccc3)[n+]2-c2ccc(C(=O)O)cc2)cc1,.,i,
CCOC(=O)c1cccc(-[n+]2c(-c3ccccc3)cc(-c3ccccc3)cc2-c2ccccc2)c1,-7.3,-7.3*,KCNQ2 inh conf=-31.5%*;KCNQ1 spec=i;CHO Tl ctr=i;KCNQ2 patch conf=i;Kir21 confirm=i;HEK293 ctr=i
O=c1c2ccccc2nc(Cc2ccccc2)n1-c1cccc(O)c1,.,i,
Cc1cc(C)n(CCOC(=O)C2C(C=C(Cl)Cl)C2(C)C)n1 (centres undefined),.,i,Kir21 confirm=43.0%*;HEK293 ctr=i
CCCCCCn1c(O)c(C=NCCN2CCCCC2)c(=O)[nH]c1=O,.,i,
CC1CCC(C(C)C)C(OC(=O)Cn2c(COc3ccccc3)[n+](C)c3ccccc32)C1 (centres undefined),-9.99,-9.99*,KCNQ2 inh conf=-55.0%*;KCNQ1 spec=-52.5%*;CHO Tl ctr=-50.5%*;KCNQ2 patch conf=i;Kir21 confirm=18.0%*;HEK293 ctr=i
O=C(CN1CCCC1)Nc1ccc(Cl)cc1C(=O)c1ccccc1,1.12,i,
SMILES,KCNQ2 pot,KCNQ2 block,others
COc1ccc(CCNCc2ccccc2)cc1,1.26,i,
O=P(Nc1ccccc1)(Nc1ccccc1)Oc1cccc(Cl)c1,-7.71,-7.71*,KCNQ2 inh conf=i;KCNQ1 spec=i;CHO Tl ctr=i
COc1cc2c(cc1O)CC1c3c(cc(O)c(OC)c3-2)CCN1C (centres undefined),.,i,
O=C1CCCN1C(=O)c1cncc(Br)c1,.,i,
c1ccc2c(CN3CCCCC3)c[nH]c2c1,.,i,
CNc1cc(Cl)c2nonc2c1[N+](=O)[O-],-9.5,-9.5*,Kir21 confirm=i;HEK293 ctr=54.0%*
Cc1c(C(c2ccccc2Cl)c2c(O)c3ccccc3oc2=O)c(=O)n(-c2ccccc2)n1C (centres undefined),.,i,
CC(Cc1ccccc1)NCC(=O)Nc1cc(N(C)C)nc2ccccc12 (centres undefined),.,i,
CCc1c(C)nc(N)nc1N1N=C1SCC(=O)OC,9.62*,i,
CCC(=NCCCN(CC)CC)c1c(O)n(C2CCCCC2)c(=O)[nH]c1=O,1.28,i,
CN1CCc2nc3sc(C#N)c(N)c3c(-c3cccs3)c2C1,1.93,i,
Cc1ccc(NP(=O)(Nc2ccc(C)cc2)Oc2ccccc2)cc1,-7.08,-7.08*,KCNQ2 inh conf=-31.0%*;KCNQ1 spec=i;CHO Tl ctr=i;KCNQ2 patch conf=+

# Assay outcomes deposited in PubChem BioAssay by Johns Hopkins Ion Channel Center.
